Measured values reported in PubChem BioAssay.
Calls of active or inactive are those of the source.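 The calls were made as follows, unless noted: active = inhibition above 50%; inactive = the rest.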

Test: antimalarial activity against Dd2 strain (AID 2302;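 active = growth inhibition above 50% at the single 2 µM test dose, taken to imply half-maximal potency below 2 µM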;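 also: 0% = DMSO untreated growth and 100% = chloroquine plus artemisinin killed control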)
Details: P. falciparum Dd2 in RBCs, LDH growth readout, 72 h; at 2 µM; stronger effect = higher value

Row | SMILES | growth inhibition
1 | Cc1nnsc1C(=O)Nc1ccc(-c2ccc(-c3nc4c(C)cccc4[nH]3)s2)cc1 | 61% (active)
2 | O=C([C@@H]1CCCCN1c1ccc([N+](=O)[O-])c2ccccc12)N1CCN(c2ncccn2)CC1 | 5% (inactive)
3 | O=C(/C=C/c1ccc(Cl)c(Cl)c1)NCCCCCN1CCCN(C(=S)Nc2cccc(Cl)c2)CC1 | 7% (inactive)
4 | O=C(Nc1cccc(-c2cccc(-c3nc4ccc(C(F)(F)F)cc4[nH]3)c2)c1)c1csnn1 | 37% (inactive)
5 | Cc1cc(CN2C(=O)C(c3ccccc3)(c3ccccc3)N=C2N)c(C(F)(F)F)o1 | 84% (active)
6 | COc1ccc(-c2ccc(NC(=O)c3ccccc3)cc2)cc1CN1CCCN(C)CC1 | 17% (inactive)
7 | COc1ccc2nccc(N3C[C@H]4C[C@@H]3CN4CCNCc3ccc4c(n3)NC(=O)CS4)c2n1 | 0% (inactive)
8 | COc1ccc2ncc(OC)c(CCN3CC[C@@H](NCc4ccc5c(n4)NC(=O)CS5)[C@H](O)C3)c2n1 | 99% (active)
9 | Cn1cncc1C(=O)Nc1cccc(-c2ccc(-c3nc4ccc(C(F)(F)F)cc4[nH]3)cc2)c1 | 98% (active)
10 | Cc1c(-c2cccc(CNCCc3ccc(Cl)cc3)c2)cnc(N)c1C | 30% (inactive)
11 | O=C(N[C@@H](Cc1ccccc1)C(=O)O)c1cc(-c2ccc(F)cc2)no1 (tested in a mixture with another compound) | 49% (inactive)
12 | O=C(NCCCCCN1CCC(c2c[nH]c3ccccc23)CC1)Nc1cccc(I)c1 | 11% (inactive)
13 | O=C(Nc1ccc(N2CCCCC2)c(Cl)c1)c1ccco1 | 95% (active)
14 | CC(C)C(C(=O)Nc1ccc2c(c1)OCO2)c1ccc(Cl)cc1 (stereo not given) | 89% (active)
15 | CC(C)c1ncc(-c2ccncc2)c(C2CCC(CNC(=O)c3ccncc3)CC2)n1 (stereo not given) | 49% (inactive)
16 | O=S(=O)(NCCN1CCCC1)c1cccc(-c2cccc(CNCc3ccc(F)cc3)c2)c1 | 73% (active)
17 | CCCC(C)NC(=O)c1cnn(-c2ccc(C(C)(C)C)cc2)c1OCc1ccc(Br)cc1 (stereo not given) | 64% (active)
18 | COC(=O)c1cccc(CNCc2cccc(-c3cccc(-c4nc5ccc(F)cc5[nH]4)c3)c2)c1 | 52% (active)
19 | CCCCCN1CCC(NS(=O)(=O)c2cccc(C(=O)Nc3cccc(C(F)(F)F)c3)c2)C1 (stereo not given) | 17% (inactive)
20 | CCNc1cc(C(=O)N[C@@H](Cc2ccccc2)[C@H](O)CNC2(CCC(C)C)CC2)cc(N2CCCCS2(=O)=O)c1 | 52% (active)

Row | SMILES | growth inhibition
21 | COc1cc2nc(NC3CCN(Cc4ccccc4)CC3)nc(N)c2cc1OC | 30% (inactive)
22 | CCN(CC)CCCNc1ncc2c(-c3ccc(NC(=O)Nc4cc(C(F)(F)F)ccc4F)c(F)c3)nn(C)c2n1 | 68% (active)
23 | CN(C)CCOc1cc(NC(=O)Nc2ccc(Oc3ccccc3)cc2)ccc1I | 4% (inactive)
24 | COc1ccc(NC(=O)/C=C/c2ccc(-c3ccccc3)cc2)cc1N1CCN(C)CC1 | 46% (inactive)
25 | CCc1c[nH]c2c(N3CCCS3(=O)=O)cc(C(=O)N[C@@H](Cc3ccccc3)[C@H](O)CNC(C)(C)CCCC(C)C)cc12 | 98% (active)
26 | O[C@H]1[C@H](OCc2ccc(-c3ccccc3)cc2)CC[C@@H]1N1CCCCC1 | 101% (active)
27 | Cc1ccc(NC(=O)c2ccc(CN3CCCN(Cc4cccc(O)c4)CC3)cc2)cc1F | 31% (inactive)
28 | CCNc1cc(C(=O)N[C@@H](Cc2ccccc2)[C@H](O)CNC2CCC(C(C)(C)C)CC2)cc(N2CCCC2=O)c1 (stereo not given in full) | 98% (active)
29 | OC(COCc1ccc(-c2ccccc2)cc1)CN1CCCCC1 (stereo not given) | 75% (active)
30 | Nc1ccc2nc(C=Cc3ccc(Cl)cc3)[nH]c2c1 | 83% (active)
31 | CC(C)NCc1cccc(-c2ccc(NC(=O)c3ccc(F)cc3)cc2)c1 | 3% (inactive)
32 | CN(CCCc1c[nH]c2ccccc12)CCC1CCC(NC(=O)/C=C/c2ccc(Cl)c(Cl)c2)CC1 (stereo not given) | 63% (active)
33 | Cc1c(-c2cccc(C(C)(C)NCCCN3CCCCC3)c2)cnc(N)c1C | 2% (inactive)
34 | CC(CN(C)C)C(=O)Nc1cccc(-c2cccc(-c3nc4ccccc4[nH]3)c2)c1 (stereo not given) | 25% (inactive)
35 | O=[N+]([O-])c1cccc(CNCC2CCN(Cc3ccc(Cl)c(Cl)c3)CC2)c1 | 41% (inactive)
36 | NC(N)=NCCCN(Cc1ccccc1)c1ccccc1 | 97% (active)
37 | Cc1cc(=O)c(-c2ccc(OCc3ccc(OC(F)(F)F)cc3)cc2)c(C)[nH]1 | 92% (active)
38 | CC(C)CNCc1cccc(-c2cccc(CN(CCCN3CCN(C)CC3)C(=O)NC3CCCCC3)c2)c1 | 84% (active)
39 | CC(C)c1ccc(S(=O)(=O)Nc2cccc(CCN3CCC(N4CCCCC4)CC3)c2)cc1 | 35% (inactive)
40 | O=C1Nc2cccc3c2C1(CCCCN1CCC(c2c[nH]c4cc(C(F)(F)F)ccc24)CC1)CCC3 (stereo not given) | 79% (active)

Test: HepG2 cytotoxicity, primary screen, cytotoxicity control for P. falciparum antimalarial project, cell-based, ATP luminescence (AID 2303);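 also: 0% = DMSO wells and 100% = digitonin-killed cells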
Details: HepG2 viability, 24-48 h, at 10 µM, stronger effect = higher value

Row | SMILES | inhibition
41 | Cc1nnsc1C(=O)Nc1ccc(-c2ccc(-c3nc4c(C)cccc4[nH]3)s2)cc1 | 63% (active)
42 | O=C([C@@H]1CCCCN1c1ccc([N+](=O)[O-])c2ccccc12)N1CCN(c2ncccn2)CC1 | 50% (active)
43 | O=C(/C=C/c1ccc(Cl)c(Cl)c1)NCCCCCN1CCCN(C(=S)Nc2cccc(Cl)c2)CC1 | 19% (inactive)
44 | O=C(Nc1cccc(-c2cccc(-c3nc4ccc(C(F)(F)F)cc4[nH]3)c2)c1)c1csnn1 | 45% (inactive)
45 | Cc1cc(CN2C(=O)C(c3ccccc3)(c3ccccc3)N=C2N)c(C(F)(F)F)o1 | 11% (inactive)
46 | COc1ccc(-c2ccc(NC(=O)c3ccccc3)cc2)cc1CN1CCCN(C)CC1 | 24% (inactive)
47 | COc1ccc2nccc(N3C[C@H]4C[C@@H]3CN4CCNCc3ccc4c(n3)NC(=O)CS4)c2n1 | 21% (inactive)
48 | COc1ccc2ncc(OC)c(CCN3CC[C@@H](NCc4ccc5c(n4)NC(=O)CS5)[C@H](O)C3)c2n1 | 21% (inactive)
49 | Cn1cncc1C(=O)Nc1cccc(-c2ccc(-c3nc4ccc(C(F)(F)F)cc4[nH]3)cc2)c1 | 4% (inactive)
50 | Cc1c(-c2cccc(CNCCc3ccc(Cl)cc3)c2)cnc(N)c1C | 9% (inactive)
51 | O=C(N[C@@H](Cc1ccccc1)C(=O)O)c1cc(-c2ccc(F)cc2)no1 (tested in a mixture with another compound) | -2% (inactive)
52 | O=C(NCCCCCN1CCC(c2c[nH]c3ccccc23)CC1)Nc1cccc(I)c1 | 70% (active)
53 | O=C(Nc1ccc(N2CCCCC2)c(Cl)c1)c1ccco1 | -1% (inactive)
54 | CC(C)C(C(=O)Nc1ccc2c(c1)OCO2)c1ccc(Cl)cc1 (stereo not given) | 25% (inactive)
55 | CC(C)c1ncc(-c2ccncc2)c(C2CCC(CNC(=O)c3ccncc3)CC2)n1 (stereo not given) | -6% (inactive)
56 | O=S(=O)(NCCN1CCCC1)c1cccc(-c2cccc(CNCc3ccc(F)cc3)c2)c1 | 41% (inactive)
57 | CCCC(C)NC(=O)c1cnn(-c2ccc(C(C)(C)C)cc2)c1OCc1ccc(Br)cc1 (stereo not given) | 17% (inactive)
58 | COC(=O)c1cccc(CNCc2cccc(-c3cccc(-c4nc5ccc(F)cc5[nH]4)c3)c2)c1 | 27% (inactive)
59 | CCCCCN1CCC(NS(=O)(=O)c2cccc(C(=O)Nc3cccc(C(F)(F)F)c3)c2)C1 (stereo not given) | 25% (inactive)
60 | CCNc1cc(C(=O)N[C@@H](Cc2ccccc2)[C@H](O)CNC2(CCC(C)C)CC2)cc(N2CCCCS2(=O)=O)c1 | 6% (inactive)

Row | SMILES | inhibition
61 | COc1cc2nc(NC3CCN(Cc4ccccc4)CC3)nc(N)c2cc1OC | 27% (inactive)
62 | CCN(CC)CCCNc1ncc2c(-c3ccc(NC(=O)Nc4cc(C(F)(F)F)ccc4F)c(F)c3)nn(C)c2n1 | 100% (active)
63 | CN(C)CCOc1cc(NC(=O)Nc2ccc(Oc3ccccc3)cc2)ccc1I | 13% (inactive)
64 | COc1ccc(NC(=O)/C=C/c2ccc(-c3ccccc3)cc2)cc1N1CCN(C)CC1 | 21% (inactive)
65 | CCc1c[nH]c2c(N3CCCS3(=O)=O)cc(C(=O)N[C@@H](Cc3ccccc3)[C@H](O)CNC(C)(C)CCCC(C)C)cc12 | 13% (inactive)
66 | O[C@H]1[C@H](OCc2ccc(-c3ccccc3)cc2)CC[C@@H]1N1CCCCC1 | 9% (inactive)
67 | Cc1ccc(NC(=O)c2ccc(CN3CCCN(Cc4cccc(O)c4)CC3)cc2)cc1F | 48% (inactive)
68 | CCNc1cc(C(=O)N[C@@H](Cc2ccccc2)[C@H](O)CNC2CCC(C(C)(C)C)CC2)cc(N2CCCC2=O)c1 (stereo not given in full) | 38% (inactive)
69 | OC(COCc1ccc(-c2ccccc2)cc1)CN1CCCCC1 (stereo not given) | 13% (inactive)
70 | Nc1ccc2nc(C=Cc3ccc(Cl)cc3)[nH]c2c1 | 19% (inactive)
71 | CC(C)NCc1cccc(-c2ccc(NC(=O)c3ccc(F)cc3)cc2)c1 | 7% (inactive)
72 | CN(CCCc1c[nH]c2ccccc12)CCC1CCC(NC(=O)/C=C/c2ccc(Cl)c(Cl)c2)CC1 (stereo not given) | 38% (inactive)
73 | Cc1c(-c2cccc(C(C)(C)NCCCN3CCCCC3)c2)cnc(N)c1C | 5% (inactive)
74 | CC(CN(C)C)C(=O)Nc1cccc(-c2cccc(-c3nc4ccccc4[nH]3)c2)c1 (stereo not given) | 42% (inactive)
75 | O=[N+]([O-])c1cccc(CNCC2CCN(Cc3ccc(Cl)c(Cl)c3)CC2)c1 | 9% (inactive)
76 | NC(N)=NCCCN(Cc1ccccc1)c1ccccc1 | -13% (inactive)
77 | Cc1cc(=O)c(-c2ccc(OCc3ccc(OC(F)(F)F)cc3)cc2)c(C)[nH]1 | 3% (inactive)
78 | CC(C)CNCc1cccc(-c2cccc(CN(CCCN3CCN(C)CC3)C(=O)NC3CCCCC3)c2)c1 | 16% (inactive)
79 | CC(C)c1ccc(S(=O)(=O)Nc2cccc(CCN3CCC(N4CCCCC4)CC3)c2)cc1 | 37% (inactive)
80 | O=C1Nc2cccc3c2C1(CCCCN1CCC(c2c[nH]c4cc(C(F)(F)F)ccc24)CC1)CCC3 (stereo not given) | 99% (active)
